High-throughput results from PubChem BioAssay.
Ba/F3 V617F tox: reduced viability of JAK2V617F-dependent Ba/F3 cells, primary screen, JAK2V617F inhibitor project, cell-based, Ba/F3 EpoR-JAK2V617F, luminescence | ATP luminescence | inhibition, % at 5.6 µM | AID 1446, 2008 | 220,000 tested, 1.1% active;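 active = inhibition above the campaign mean plus 3 SD over all tested compounds, cut at about 24% in these data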;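 note: cytokine-independent growth of Ba/F3 cells driven by EpoR plus mutant JAK2; 0% = DMSO-treated cells and 100% = JAK inhibitor I control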
BaF3 parental: parental Ba/F3 cell viability inhibition, counter-screen for JAK2V617F inhibitor project, murine pro-B, CellTiter-Glo luminescence. CellTiter-Glo ATP luminescence. inhibition, % at 5.6 µM. 220,000 tested, 1.1% active. AID 1486, 2009;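 active = inhibition above a per-campaign cutoff, the mean inhibition of all tested compounds plus 3 SD, cut at about 27% in these data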;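 note: 0% = DMSO wells and 100% = JAK Inhibitor I control wells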
KLF5 inh: KLF5 expression inhibitors, primary screen, DLD-1 cells, luminescence; DLD-1 KLF5 promoter-luciferase reporter; inhibition, % at 5 µM; 290,000 tested, 0.23% active; AID 1700, 2009;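 active = inhibition above a per-plate limit of that plate's mean compound inhibition plus 3 SD, cut at about 60% in these data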;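 note: 0% = DMSO wells and 100% = LY294002 at 200 µM; higher means less KLF5 promoter-driven luciferase light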
aSyn UTR inh: MLPCN primary screen, SNCA 5' untranslated region. 300,000 tested, 0.82% active. alpha-synuclein 5'UTR reporter, inhibitor activity. AID 1813, 2009. inhibition, % (tested at 7.5 µM); in the data active = inhibition above about 60%;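 note: H4 neuroglioblastoma cells stably carrying SNCA 5'UTR luciferase fusion; 0% = DMSO wells and 100% = positive control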
IEC-6 tox: cytotoxicity in IEC-6 intestinal epithelial cells, primary screen, cytotoxicity control for KLF5 inhibitor project, cell-based, luminescence; IEC-6 cytotoxicity, luminescence viability; inhibition, % at 5 µM; 290,000 tested, 0.78% active; AID 1825, 2009;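 note: 0% = plate median of test compound wells and 100% = cytotoxic reference compound wells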
APP 5UTR inh: inhibitors of APP translation via 5'UTR reporter, primary screen, APP 5'UTR luciferase, SH-SY5Y cells | SH-SY5Y APP 5'UTR-luciferase reporter, luminescence | inhibition, % at 2 µM | 190,000 tested, 0.82% active;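 active = inhibition above a set limit, derived from the sample mean plus 3 SD, cut at about 45% in these data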
IEC-6 tox confirm: cytotoxic compounds in IEC-6 epithelial cells, confirmation, cytotoxicity control, cell-based, luminescence; inhibition, % at 5 µM; IEC-6 rat intestinal epithelial viability; 1,900 tested, 63% active; shares compounds with IEC-6 tox;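 note: 0% = vehicle and 100% = reference cytotoxic drug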
An asterisk follows results filed as active. A selection: hits, their analogues and other compounds. The true share with any hit is near 2.2%. Cut-off read from the data, not from the text of the source, unless noted: active = inhibition above about 22%; inactive = the rest.

For CN1/C(=C/C(=O)CSc2ccccc2C(=O)O)C(C)(C)c2ccccc21 the results were Ba/F3 V617F tox 1, BaF3 parental 6, KLF5 inh -3, aSyn UTR inh 3 and IEC-6 tox 5.
For Cc1ccc(N=Cc2c(C)[nH]n(-c3nc4ccccc4[nH]3)c2=O)cc1 the results were Ba/F3 V617F tox 26*, BaF3 parental 39*, KLF5 inh -9, aSyn UTR inh 23, IEC-6 tox 35*, APP 5UTR inh -22 and IEC-6 tox confirm 53*.
COC(=O)COc1ccc(NC(=O)C(c2ccccc2)c2ccccc2)cc1 was read as KLF5 inh -18, aSyn UTR inh -2, IEC-6 tox 25* and IEC-6 tox confirm 0.
For COc1cc2c(cc1OC)-c1c(OC)c(OC)cc3ccnc(c13)C2=O the results were Ba/F3 V617F tox 47*, BaF3 parental 39*, KLF5 inh 21, aSyn UTR inh 110*, IEC-6 tox 29*, APP 5UTR inh 15 and IEC-6 tox confirm 25*.
Screening Brc1ccc(CN2CCCCCC2)cc1 returned aSyn UTR inh 5.
Screening O=C(NNC(=O)c1cnccn1)c1ccc(Cl)c(Cl)c1 returned KLF5 inh 19, aSyn UTR inh inconclusive, IEC-6 tox 37* and IEC-6 tox confirm 22.
Screening O=C(N/N=C/c1cn(Cc2ccccc2)c2ccccc12)c1ccncc1 returned Ba/F3 V617F tox 0, BaF3 parental 12, KLF5 inh -11, aSyn UTR inh 58, IEC-6 tox 4 and APP 5UTR inh -4.
For COc1cc2c(cc1OC)C(c1cccs1)N(C(=O)c1cccnc1)CC2 (configuration not stated) the results were Ba/F3 V617F tox 46*, BaF3 parental 46*, KLF5 inh 40, aSyn UTR inh -12, IEC-6 tox 46*, APP 5UTR inh 45* and IEC-6 tox confirm 34*.
Screening CCNc1oc(/C=C/c2ccc(OCC)cc2)nc1C#N returned KLF5 inh -17, aSyn UTR inh -188, IEC-6 tox 52* and IEC-6 tox confirm 36*.
For Cc1cc(SCC(=O)OCC(=O)N(C)c2ccccc2)nc2ccccc12 the results were aSyn UTR inh 6.
Screening CN1CCN(c2ccc(NC(=O)c3ccc([N+](=O)[O-])o3)cc2Cl)CC1 returned KLF5 inh -14, aSyn UTR inh inconclusive, IEC-6 tox 90* and IEC-6 tox confirm 29*.
Screening COc1ccc(-c2cc(C(=O)Nc3cc(Br)ccc3O)no2)cc1 returned KLF5 inh -68, aSyn UTR inh -107 and IEC-6 tox 0.
`C/C(=N\NC(=O)c1ccc(Cn2cc(Br)cn2)o1)c1ccc(NC(=O)c2ccoc2C)cc1` gave KLF5 inh -78, aSyn UTR inh -77 and IEC-6 tox 7.
For CC(Oc1ccc2c(c1)c1ccnc3c4ccccc4c(=O)n2c13)C(=O)NCCN1CCOCC1 (configuration not stated) the results were KLF5 inh 4, aSyn UTR inh -76 and IEC-6 tox 17.
Cc1ccc(Nc2nc(-c3ccncc3)cs2)cc1 was read as Ba/F3 V617F tox 0, BaF3 parental 7, KLF5 inh -93, aSyn UTR inh -331, IEC-6 tox 27*, APP 5UTR inh -129 and IEC-6 tox confirm 84*.
For CCc1ccc(-c2nc(-c3ccncc3)no2)cc1 the results were Ba/F3 V617F tox 2, BaF3 parental 5, KLF5 inh -119, IEC-6 tox -4 and APP 5UTR inh -168.
`CC1CCCCN1C(=O)C1COc2ccccc2O1` (configuration not stated) gave KLF5 inh -25, aSyn UTR inh 4 and IEC-6 tox -9.
COc1ccc(Nc2nnc(SCc3cn4c(C)cccc4n3)s2)cc1 was read as Ba/F3 V617F tox -1, BaF3 parental 6, KLF5 inh -12, aSyn UTR inh -5, IEC-6 tox 22*, APP 5UTR inh -20 and IEC-6 tox confirm 2.
Screening CC(C)OC(=O)c1cc2c(ccn2C)n1CC(=O)N1CCC(Cc2ccccc2)CC1 returned Ba/F3 V617F tox 5, BaF3 parental 8, KLF5 inh 5, aSyn UTR inh -5, IEC-6 tox 40*, APP 5UTR inh 4 and IEC-6 tox confirm 7.
For CC(=O)N(C)c1ccc(NC(=O)Cc2cccs2)cc1 the results were KLF5 inh -91, aSyn UTR inh -47 and IEC-6 tox -1.
`O=C(NNc1ccccc1)C(=O)NNS(=O)(=O)c1ccc(CCCl)cc1` gave Ba/F3 V617F tox -1, BaF3 parental 1, KLF5 inh 23, aSyn UTR inh 8, IEC-6 tox 44* and IEC-6 tox confirm 11.
`COc1cccc(CN(C)Cc2cc(=O)oc3cc(O)c(Cl)cc23)c1` gave KLF5 inh -14, aSyn UTR inh 12 and IEC-6 tox -6.
`CCCCN1/C(=C/c2ccc3ccccc3[n+]2CC)Sc2ccccc21` gave Ba/F3 V617F tox 101*, BaF3 parental 80*, KLF5 inh 7, aSyn UTR inh 80*, IEC-6 tox 42*, APP 5UTR inh -8 and IEC-6 tox confirm 14.
For Cc1ccc(OCC(=O)NCCNC(=O)c2cnccn2)cc1C the results were KLF5 inh -30, aSyn UTR inh -11 and IEC-6 tox -4.
Screening CC(C)(C)c1nc(SCC(=O)NNC(=O)c2ccccc2)c2ccccc2n1 returned KLF5 inh -9, aSyn UTR inh -1 and IEC-6 tox -4.
Screening COc1cc(C(=O)Nc2ccc(NC(=O)C3CC3)nc2)cc(OC)c1OC returned Ba/F3 V617F tox 0, BaF3 parental 8, KLF5 inh -11, aSyn UTR inh 16, IEC-6 tox 95*, APP 5UTR inh -2 and IEC-6 tox confirm 10.
For CC(=O)/C(C#N)=C1\NC(=O)C(Cc2ccccc2C)S1 (configuration not stated) the results were Ba/F3 V617F tox 4, BaF3 parental 9, KLF5 inh 40, aSyn UTR inh 32, IEC-6 tox 71* and IEC-6 tox confirm 47*.
COc1ccc(C2C(C#N)=C(C)NC3=C2C(=O)c2ccccc23)cc1 (configuration not stated) was read as Ba/F3 V617F tox -3, BaF3 parental 1, KLF5 inh 15, aSyn UTR inh 8, IEC-6 tox -4 and APP 5UTR inh 5.
CCCCCCCCn1c2c(c(=N)c3ccccc31)CCC2 was read as Ba/F3 V617F tox 99*, BaF3 parental 82*, KLF5 inh 55, aSyn UTR inh 59, IEC-6 tox 40*, APP 5UTR inh -10 and IEC-6 tox confirm 37*.
O=C(CN1CCN(Cc2ccccc2)CC1)N=Nc1c(O)[nH]c2ccccc12 was read as Ba/F3 V617F tox -1, BaF3 parental 6, KLF5 inh -8, aSyn UTR inh 50, IEC-6 tox 23*, APP 5UTR inh 9 and IEC-6 tox confirm 6.
